Source: PubChem BioAssay (NCATS)
Inconclusive results are not listed. The source made the active and inactive calls. Calls follow the shape of the dose curve; as a rule, active = well fitted curve in the direction sought with a large enough effect; inconclusive = small, poorly fitted or top-dose-only effect, or another doubt; inactive = no such curve, though single readings can be large; an effect the other way counts as inactive or inconclusive.

Tests used:
[1] = tested on: Zika virus NS2B-NS3 protease (linked construct); test: Primary screen NINDS Rhodamine qHTS for Zika virus inhibitors (AID 1347160); also: nearly all actives have a fitted effect of over 55% in size; as to activity change, negative = inhibition: % is scaled to controls: 0 for no effect and ±100 for the full control effect
How it was run: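 Enzyme (25 nM, linked NS2B-NS3) was preincubated 15 min with compound in 10 mM Tris-HCl pH 8.0, 0.01% Tween 20. Rhodamine110 substrate (1.5 microM) was then added and fluorescence read at start and after 15 min.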

[2] = target: Calcium and integrin-binding protein 1 (Homo sapiens) (UniProt Q99828); test: Primary qHTS for Identification of Calcium Integrin Binding Protein 1 (CIB1) Competitor (AID 1508620);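 also: GST tagged CIB1 binding a fluorescein labelled alphaIIb integrin peptide tracer; top concentration of the series differs between compounds; % is scaled to controls: 0 for no effect and ±100 for the full control effect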
Calcium and integrin-binding protein 1 (Homo sapiens), sequence (Q99828 whole entry, looked up): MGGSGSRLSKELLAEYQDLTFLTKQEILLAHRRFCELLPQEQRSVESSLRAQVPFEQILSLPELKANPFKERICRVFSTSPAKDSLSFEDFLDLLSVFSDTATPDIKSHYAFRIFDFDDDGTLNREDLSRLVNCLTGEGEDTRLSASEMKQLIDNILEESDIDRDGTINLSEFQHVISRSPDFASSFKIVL
How it was run: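 CIB1-GST (1 uM final) and compound incubated 15 min at room temperature before adding FITC-alphaIIb peptide tracer (100 nM final). Competition for binding read by fluorescence polarization (ex 480, em 540) after another 15 min at room temperature.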

[3] = target: Glutathione peroxidase 1 (Homo sapiens) (UniProt P07203); test: Primary qHTS Assay for Inhibitors of Recombinant Selenoprotein Glutathione Peroxidase 1 (GPX1) (AID 1845191); also: nearly all actives have a fitted effect of over 65% in size; as to activity, negative = inhibition: % is scaled to controls: 0 for no effect and ±100 for the full control effect
Glutathione peroxidase 1 (Homo sapiens), sequence (P07203 whole entry, looked up): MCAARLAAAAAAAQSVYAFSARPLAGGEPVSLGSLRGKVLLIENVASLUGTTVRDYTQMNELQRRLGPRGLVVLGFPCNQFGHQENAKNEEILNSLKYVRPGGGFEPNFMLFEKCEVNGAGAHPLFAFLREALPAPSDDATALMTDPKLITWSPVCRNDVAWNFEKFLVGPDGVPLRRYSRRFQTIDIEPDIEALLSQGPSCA
How it was run: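 NADPH consumption tracked by fluorescence at 340/450 nm between t=0 and t=15 min, room temperature. Final mix: 10 nM GPX1, 100 nM glutathione reductase, 1 mM GSH, 0.5 mM NADPH, 0.5 mM cumene hydroperoxide, 0.01% BSA; 30 min compound–enzyme preincubation.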

[4] = target: Phospholipid hydroperoxide glutathione peroxidase GPX4 (Homo sapiens) (UniProt P36969); test: Primary qHTS Assay for Inhibitors of Recombinant Selenoprotein Glutathione Peroxidase 4 (GPX4) (AID 1845192); also: % is scaled to controls: 0 for no effect and ±100 for the full control effect; nearly all actives have a fitted effect of over 65% in size
Phospholipid hydroperoxide glutathione peroxidase GPX4 (Homo sapiens), sequence (P36969 whole entry, looked up): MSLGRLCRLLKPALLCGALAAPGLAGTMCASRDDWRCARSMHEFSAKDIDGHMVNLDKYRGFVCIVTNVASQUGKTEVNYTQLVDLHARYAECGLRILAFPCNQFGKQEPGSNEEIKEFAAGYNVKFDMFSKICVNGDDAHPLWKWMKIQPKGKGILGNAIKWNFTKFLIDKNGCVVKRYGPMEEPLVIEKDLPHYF
How it was run: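 NADPH consumption followed by fluorescence at 340/450 nm, t=0 and after 15 min at room temperature. Reaction started with cumene hydroperoxide (0.5 mM final) after 30 min compound–GPX4 preincubation; final 200 nM GPX4, 100 nM GR, 1 mM GSH, 0.5 mM NADPH.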

[5] = target: Luciferin 4-monooxygenase (Photinus pyralis) (UniProt P08659); test: Primary firefly luciferase (FLuc) qHTS assay for identification of artifact compounds. (AID 1845220); settings: outcome: dose series up to 54.1 µM unless noted; also: nearly all actives have a fitted effect of over 60% in size;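 as to activity change, negative = inhibition: plate controls were DMSO vehicle for no effect and no enzyme for full effect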
How it was run: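 Compounds sat 15 min at room temperature with 10 uM luciferin and 10 uM ATP (pH 7.6 Tris acetate). Firefly luciferase (10 nM final) was then added, and luminescence was read 5 min later. Data normalized to no-enzyme and DMSO controls were Hill-fitted.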

[6] = Primary fluorescence-based thiol-reactive (MSTI) qHTS assay for identification of artifact compounds. (AID 1845221); also: nearly all actives have a fitted effect of over 65% in size; also: potency is read from the fitted curve at half-maximal effect;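 as to activity change, negative = thiol reactive: thiol-reactive compounds lower the probe fluorescence signal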
How it was run: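 MSTI probe at 4 uM final in 2% DMSO/PBS pH 7.4; compounds, 1 h at room temperature in dark. Fluorescence Ex/Em 525/598 nm, normalised to Acetyl-MSTI and MSTI, fitted to 4-parameter Hill.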

[7] = tested on: Nanoluciferase (engineered Oplophorus gracilirostris luciferase); test: Primary Nanoluciferase (NLuc) qHTS assay for identification of artifact compounds. (AID 1845222);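 also: 0% = DMSO and -100% = no enzyme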
How it was run: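 Luminescence from secreted NLuc (filtered, 1:55-diluted S16 cell medium) read 5 min after Nano-Glo substrate; compounds preincubated 15 min, RT. Hill fits of inhibition normalized to DMSO and no-enzyme.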

[8] = Primary redox qHTS assay for identification of artifact compounds. (AID 1845223);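 also: 0% = DMSO and 100% = reference compound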
How it was run: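 Redox-cycling detection via DTT (250 uM final) oxidation coupled to Amplex Red (25 uM)/HRP (250 mU/mL) in HBSS. 15 min preincubation plus 30 min after DTT, room temperature. Ex/Em 525/598 nm; 4-parameter Hill fit against DMSO and 10 uM DA3003.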

[9] = tested on: CRL-7250; test: Cytotoxic Profiling of Annotated Libraries Using Quantitative High-Throughput Screening (AID 1296008); settings: Five cell lines viability, CellTiter-Glo ATP luminescence, 48-72 h; max response: stronger effect = lower value; also: nearly all actives have a fitted effect of over 60% in size; also: potency is read from the fitted curve at half-maximal effect; as to max response: % is scaled to controls: 0 for no effect and ±100 for the full control effect
How it was run: (§1)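 Cytotoxicity was measured as CellTiter-Glo ATP luminescence, read after 10 min at room temperature. Compound treatment of the cells lasted 48 or 72 hr at 37 degrees Celsius in a qHTS format.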

[10] = tested on: NIH3T3; test: as above; settings: Five cell lines viability, CellTiter-Glo ATP luminescence, 48-72 h; max response: stronger effect = lower value
How it was run: as §1

[11] = tested on: C33A; test: Primary qHTS to identify gynecologic anti-cancer compounds using libraries of approved drugs and bioactive compounds (AID 1345084); settings: Gynecologic cancer cell panel viability, ATPlite luminescence, 48 h; series mostly up to 57.5 µM; also: nearly all actives have a fitted effect of over 55% in size; also: potency is read from the fitted curve at half-maximal effect
How it was run: (§2)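 Cells, 1,000 per well, plated 16 h, then exposed 48 h at 37 C to compounds. Viability by ATPlite luminescence after 15 min at room temperature.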

[12] = tested on: CAOV3; test: as above; settings: Gynecologic cancer cell panel viability, ATPlite luminescence, 48 h; series mostly up to 57.5 µM
How it was run: as §2

[13] = tested on: CASKI; test: as above; settings: Gynecologic cancer cell panel viability, ATPlite luminescence, 48 h; series mostly up to 57.5 µM
How it was run: as §2

[14] = tested on: Es-2; test: as above; settings: Gynecologic cancer cell panel viability, ATPlite luminescence, 48 h; series mostly up to 57.5 µM
How it was run: as §2

[15] = tested on: Hek293T; test: as above; settings: Gynecologic cancer cell panel viability, ATPlite luminescence, 48 h, control line for the selectivity index; series mostly up to 57.5 µM
How it was run: as §2

[16] = tested on: JEG-3; test: as above; settings: Gynecologic cancer cell panel viability, ATPlite luminescence, 48 h; series mostly up to 57.5 µM
How it was run: as §2

[17] = tested on: OV90; test: as above; settings: Gynecologic cancer cell panel viability, ATPlite luminescence, 48 h; series mostly up to 57.5 µM
How it was run: as §2

[18] = tested on: PA-1; test: as above; settings: Gynecologic cancer cell panel viability, ATPlite luminescence, 48 h; series mostly up to 57.5 µM
How it was run: as §2

[19] = tested on: Tov-21-G; test: as above; settings: Gynecologic cancer cell panel viability, ATPlite luminescence, 48 h; series mostly up to 57.5 µM
How it was run: as §2

[20] = tested on: Tov112D; test: as above; settings: Gynecologic cancer cell panel viability, ATPlite luminescence, 48 h; series mostly up to 57.5 µM
How it was run: as §2

C=C(C)[C@@]12O[C@@H]1[C@@]1(C)C(=C[C@H]2O)CC[C@@H](O)[C@@H]1C
inactive: Potency [1] | Potency [2] | Potency [3] | Potency [4] | outcome [5] | Potency [6] | Potency [7] | Potency [8] | max response [9] -1.42% | max response [10] 2.77% | Potency [11] | Potency [12] | Potency [13] | Potency [14] | Potency [15] | Potency [16] | Potency [17] | Potency [18] | Potency [19] | Potency [20]

C[C@]12CC[C@@H](O)C[C@@H]1CC[C@@H]1[C@@H]2CC[C@]2(C)C(=O)[C@@H](Br)C[C@@H]12
inactive: Potency [1] | Potency [2] | Potency [3] | Potency [4] | outcome [5] | Potency [6] | Potency [7] | Potency [8] | max response [9] -20.8% | Potency [11] | Potency [12] | Potency [13] | Potency [14] | Potency [15] | Potency [16] | Potency [17] | Potency [18] | Potency [19] | Potency [20]

CC1=CC2/C=C(\C)CCC(O)C(O)/C=C/C(=O)OC23C(=O)NC(CC(C)C)C3C1C (centres undefined)
inactive: Potency [1] | Potency [2] | Potency [3] | Potency [4] | outcome [5] | Potency [6] | Potency [7] | Potency [8] | max response [9] -26.9% | max response [10] -15.3% | Potency [11] | Potency [12] | Potency [13] | Potency [14] | Potency [15] | Potency [16] | Potency [17] | Potency [18] | Potency [19] | Potency [20]

CC1CCCC(O)CCC/C=C/c2cc(O)cc(O)c2C(=O)O1 (centres undefined)
inactive: Potency [2] | Potency [4] | outcome [5] | Potency [7] | Potency [8] | max response [9] -5.57% | Potency [12] | Potency [13] | Potency [14] | Potency [15] | Potency [16] | Potency [17] | Potency [18] | Potency [19] | Potency [20]
active: Potency [6] 1850 nM | Potency [10] 8050 nM

CC(=O)O[C@H]1C[C@@H](C)O[C@H]2O[C@@H]3CC4CC[C@@H]5C(CC[C@]6(C)[C@@H](C7=CC(=O)OC7)CC[C@]56O)[C@@]4(C=O)C[C@H]3O[C@]21O (some centres undefined)
active: Potency [9] 43.2 nM | Potency [11] 100 nM | Potency [12] 282 nM | Potency [13] 562 nM | Potency [14] 126 nM | Potency [15] 158 nM | Potency [17] 562 nM | Potency [18] 126 nM | Potency [19] 100 nM | Potency [20] 100 nM
inactive: Potency [1] | Potency [2] | Potency [3] | outcome [5] | Potency [6] | Potency [7]

O=C(N1CCCCC1Cc1ccccc1)n1cc(-c2ccc(-c3ccccc3)cc2)nn1 (centres undefined)
inactive: Potency [1] | Potency [2] | Potency [3] | Potency [4] | outcome [5] | Potency [6] | Potency [7] | Potency [8] | max response [9] 2.49% | outcome [10] | Potency [11] | Potency [12] | Potency [13] | Potency [14] | Potency [15] | Potency [16] | Potency [17] | Potency [18] | Potency [19] | Potency [20]

CCCCCn1cc(C(=O)c2cccc3ccccc23)c2ccccc21
active: Potency [9] 18400 nM
inactive: Potency [1] | Potency [3] | Potency [4] | outcome [5] | Potency [6] | Potency [7] | Potency [8] | max response [10] 4.48% | Potency [11] | Potency [12] | Potency [13] | Potency [14] | Potency [15] | Potency [16] | Potency [17] | Potency [18] | Potency [19] | Potency [20]

C/C=C(\C)C(=O)OC1C2C3(C)CCC(OC4CC(OC)C(OC5OC(C)C(O)C(OC)C5O)C(C)O4)CC3CCC23OC32CCC(C(C)=O)C2(C)C1OC(=O)/C(C)=C/C (centres undefined)
inactive: Potency [1] | Potency [2] | Potency [3] | activity change, negative = inhibition [5] 0.886% [at 11.6 µM] | activity change, negative = thiol reactive [6] 84.6% [at 11.5 µM] | activity, negative = inhibition [7] 2.09% [at 11.6 µM] | redox activity (% of DA3003) [8] 18.3% [at 11.5 µM] | max response [9] -2.9% | max response [10] -16.5% | activity change, negative = cytotoxicity [11] 10.6% [at 11.6 µM] | activity change, negative = cytotoxicity [12] 0.328% [at 11.6 µM] | activity change, negative = cytotoxicity [13] -3.16% [at 11.6 µM] | activity change, negative = cytotoxicity [14] -0.14% [at 11.6 µM] | activity change, negative = cytotoxicity [15] 2.72% [at 11.6 µM] | activity change, negative = cytotoxicity [16] 7.67% [at 11.6 µM] | activity change, negative = cytotoxicity [17] 2.67% [at 11.6 µM] | activity change, negative = cytotoxicity [18] 2.59% [at 11.6 µM] | activity change, negative = cytotoxicity [19] -0.804% [at 11.6 µM] | activity change, negative = cytotoxicity [20] -1.3% [at 11.6 µM]

Clc1ccc([C@]23CNC[C@H]2C3)cc1Cl
inactive: Potency [1] | Potency [2] | Potency [3] | Potency [4] | outcome [5] | Potency [6] | Potency [7] | Potency [8] | max response [9] -9.42% | max response [10] 1.31% | Potency [11] | Potency [12] | Potency [13] | Potency [14] | Potency [15] | Potency [16] | Potency [17] | Potency [18] | Potency [19] | Potency [20]

C/C=C1/CN2CC[C@]34C(=Nc5ccccc53)[C@@H]2C[C@@H]1[C@H]4C(=O)OC
inactive: Potency [1] | Potency [2] | Potency [3] | Potency [4] | outcome [5] | Potency [7] | Potency [8] | max response [9] 2.71% | max response [10] -14.3% | Potency [11] | Potency [12] | Potency [13] | Potency [14] | Potency [15] | Potency [16] | Potency [17] | Potency [18] | Potency [19] | Potency [20]
